Source: PubChem BioAssay (National Center for Advancing Translational Sciences (NCATS))
HTT cytoprotect: qHTS Multiplex Assay to Identify Dual Action Probes in a Cell Model of Huntington: Cytoprotection (ATP); 230,000 compounds, 0.14% hits; Potency, µM (series often up to 56.4 µM), for inactives: cytoprotection (ATP increase), hits mostly activators; PC12 HTT-Q103 induced, cytoprotection, ATP luminescence, 40 h; further: potency means the concentration at half of the fitted maximal effect; % of control where 0% means no effect; nearly all actives have a fitted effect of over 45% in size
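Rat PC12, Q103 Htt exon1-GFP fusion, ecdysone promoter; tebufenozide inducer 100 nM final; compound titration; qHTS, 1500 cells/well; ATPlite luminescent read.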
NPSR antagonist: qHTS Assay for Antagonists of the Neuropeptide S Receptor: cAMP Signal Transduction; CHO-NPSR cells, cAMP TR-FRET, antagonist mode; Q6W5P4; 220,000 compounds, 1% hits; Potency, µM (highest dose often 38.3 µM), without a hit: at the highest dose activity change, negative = inhibition, hits mostly inhibitors; further: potency means the concentration at half of the fitted maximal effect; on the % scale 0 is the no-effect control and ±100 the full control effect; nearly all actives have a fitted effect of over 50% in size
Target sequence (Q6W5P4 whole entry, looked up): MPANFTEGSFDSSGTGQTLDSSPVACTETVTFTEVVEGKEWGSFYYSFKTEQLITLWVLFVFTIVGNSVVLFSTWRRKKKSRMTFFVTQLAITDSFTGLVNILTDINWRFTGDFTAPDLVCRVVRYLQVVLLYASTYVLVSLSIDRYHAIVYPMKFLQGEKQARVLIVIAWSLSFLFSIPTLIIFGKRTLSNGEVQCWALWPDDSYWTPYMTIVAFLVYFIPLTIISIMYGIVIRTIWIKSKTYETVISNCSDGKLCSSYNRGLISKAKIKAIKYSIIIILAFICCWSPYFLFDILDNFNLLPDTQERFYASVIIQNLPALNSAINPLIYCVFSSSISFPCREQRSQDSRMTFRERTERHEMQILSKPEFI
Lamin A splicing: qHTS Assay for Modulators of Lamin A Splicing; HeLa LMNA splicing GFP/RFP minigene ratio, 48 h; Potency, µM (top dose mostly 46.1 µM), for inactives: at the top dose ratio change, negative = inhibition, usual class: inhibitors; 200,000 compounds, 0.01% hits; active means well fitted inhibition curve with a large enough effect in the signal ratio, with a control signal flat, not every such curve was filed as active; inconclusive means small, poorly fitted or top-dose-only effect, or effect the other way, or a change in a side signal; the % refers to the signal ratio; further: potency means the concentration at half of the fitted maximal effect; on the % scale 0 is the no-effect control and ±100 the full control effect
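S3 HeLa stable clones carrying a lamin A-EGFP splicing minigene plus DsRed2 were seeded at 600 cells/well in Opti-MEM with 2% FBS, pin-dosed and incubated 48 h at 37°C. Acumen cytometry (488 nm) gave the GFP/RFP total-intensity ratio.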
CBFb RUNX1 block: qHTS Assay for Compounds Blocking the Interaction Between CBF-beta and RUNX1 for the Treatment of Acute Myeloid Leukemia. Runt-related transcription factor 1 (Homo sapiens) + Core-binding factor subunit beta …. AlphaScreen CBFb-His/RUNX1-biotin binding, biochemical. Potency, µM (titrated, usually from 59.8 µM), for inactives: at the highest dose activity, negative = inhibition, most hits filed as inhibitors. 230,000 tested, under 10 active. AID 1477, 2009; further: % of control where 0% means no effect
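CBF-beta (His) and RUNX1 (biotin), 30 nM each; 20 min preassociation; + compound, 15 min; + beads 50 ng each (Ni, streptavidin), 90 min; RT; AlphaScreen read.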
MBNL1-CUG inh: qHTS Assay for Inhibitors of MBNL1-poly(CUG) RNA binding | Muscleblind-like protein 1 (Homo sapiens), Q9NR56 | TR-FRET MBNL1-His/biotin-(CUG)12 binding, 665/545 ratio | Potency, µM (highest dose often 57.5 µM), without a hit: at the top dose activity change, negative = inhibition, hits mostly inhibitors | 280,000 compounds, 0.036% hits | AID 2675, 2010; active means well fitted inhibition curve with a large enough effect in the signal ratio, with a control signal flat, not every such curve was filed as active; inconclusive means small, poorly fitted or top-dose-only effect, or effect the other way, or a change in a side signal; inactive means no such curve, though single readings can be large or run the other way; the % refers to the signal ratio; further: potency means the concentration at half of the fitted maximal effect; on the % scale 0 is the no-effect control and ±100 the full control effect
Target sequence (Q9NR56 whole entry, looked up): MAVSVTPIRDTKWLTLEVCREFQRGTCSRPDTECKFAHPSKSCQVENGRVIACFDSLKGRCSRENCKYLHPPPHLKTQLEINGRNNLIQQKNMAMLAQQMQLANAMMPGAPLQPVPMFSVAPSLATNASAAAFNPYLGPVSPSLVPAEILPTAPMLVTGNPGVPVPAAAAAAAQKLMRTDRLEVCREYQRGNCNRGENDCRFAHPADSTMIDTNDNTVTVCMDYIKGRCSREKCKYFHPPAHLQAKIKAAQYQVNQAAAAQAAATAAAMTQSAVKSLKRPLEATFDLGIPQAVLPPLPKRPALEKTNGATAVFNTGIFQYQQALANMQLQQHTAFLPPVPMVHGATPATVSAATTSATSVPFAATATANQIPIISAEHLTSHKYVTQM
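Compounds (final 92 nM to 58 uM) are added to His-tagged MBNL1 and biotin-(CUG)12, then terbium anti-His antibody and streptavidin-XL665 (5 nM final). After 60 min at room temperature, the 665/545 nm ratio is read.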
HttQ103 aggreg: qHTS Multiplex Assay to Identify Dual Action Probes in a Cell Model of Huntington: Aggregate Formation (GFP); PC12 HttQ103-GFP aggregates, Acumen cytometry, 40 h; Potency, µM (top dose mostly 46.1 µM), without a hit: at the top dose activity change, negative = inhibition, actives largely listed as inhibitors; 220,000 compounds, 1.1% hits; AID 1688, 2009; further: potency means the concentration at half of the fitted maximal effect; on the % scale 0 is the no-effect control and ±100 the full control effect; nearly all actives have a fitted effect of over 60% in size
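Quantitative HTS on tebufenozide-induced (100 nM) PC12 cells stably expressing polyQ103 Huntingtin exon 1–GFP. Reduction of bright GFP aggregates, detected by laser scanning cytometry after lysis, identified actives across the titration.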
The depositor's hits bear a star; u = inconclusive; x = not tested or not shown; ! = repeats disagree; [ ] = remark or other dose. An excerpt weighted towards active compounds, which were near 1.1% of everything screened. Unless noted, the call rests on the fitted dose curve; in most records, active means well fitted curve in the direction sought with a large enough effect; inconclusive means small, poorly fitted or top-dose-only effect, or another doubt; inactive means no such curve, though single readings can be large; an effect the other way counts as inactive or inconclusive.

SMILES	HTT cytoprotect	NPSR antagonist	Lamin A splicing	CBFb RUNX1 block	MBNL1-CUG inh	HttQ103 aggreg
CC(=O)Nc1ccc(S(=O)(=O)N(C)CCOCc2ccccc2)cc1	3%	17%[46.1 µM]	u	-7%	1%	11µM*
S=C=Nc1cccc2ccccc12	12%	x	x	-1%[21.7 µM]	x	x
C[C@@H]1OC=C2[C@@H](O)[C@H]3O[C@H]3C(=O)[C@@]23[C@H]1[C@H]1C2=C([C@@H](O)[C@H]4O[C@@H]4C2=O)[C@@H]3O[C@@H]1C	5.6µM*	x	x	7%[13.1 µM]	x	x
COc1ccc(N2C(=O)/C(=C/c3cccs3)C(=O)NC2=S)cc1	-3%[10 µM]	u	x	4%	2%	-1%[9.22 µM]
CN(C)c1ccc(/C=C/c2cc[n+](C)c3ccccc23)cc1	-67%[10 µM]	6.3µM*	x	-4%	u	u
COCCCn1c(N)c(C(=O)NCCC(C)C)c2nc3ccccc3nc21	-24%[0.074 µM]	10µM*	u	20%	-2%	u
Nc1cc(Cl)c2nonc2c1[N+](=O)[O-]	-15%[10 µM]	-37%	u	2%	u	4.5µM*
O=C1NC(=O)N(c2ccccc2)C(=O)/C1=C\c1ccc2c3c(cccc13)CC2	14%[10 µM]	-24%[46.1 µM]	-10%	0%	34%	-9%
Cc1occc1C(=O)Nc1ccccc1	x	x	x	4%	x	x
CCCCCn1c(N)c(C(=O)NCCN2CCOCC2)c2nc3ccccc3nc21	-16%[10 µM]	-27%[46.1 µM]	13%	18%	u	u
C/C=C1\C[C@H](C)[C@](O)(CO)C(=O)OCC2=CCN3CC[C@@H](OC1=O)[C@@H]23	-2%	x	x	x	x	x
Oc1ccc2c3c1O[C@@H]1c4[nH]c5c(c4C[C@@]4(O)[C@@H](C2)N(CC2CC2)CC[C@]314)C[C@]1(O)[C@@H]2Cc3ccc(O)c4c3[C@@]1(CCN2CC1CC1)[C@H]5O4	-12%[1.9 µM]	x	x	x	x	x
C=C1C(=O)O[C@@H]2C[C@@H](C)[C@@H]3C=CC(=O)[C@@]3(C)[C@@H](O)[C@H]12	u	-46%	x	1%	-4%	2.2µM*
CC(C)C1C(=O)N2CCCC2[C@]2(O)O[C@@](NC(=O)[C@@H]3C=C4c5cccc6[nH]cc(c56)C[C@H]4N(C)C3)(C(C)C)C(=O)N12 (some centres undefined)	4%[1.9 µM]	x	x	u	x	x
Cc1occc1C(=O)Nc1nnc(C(F)(F)F)s1	-1%	6%[46.1 µM]	u	8%	-10%	35µM*
CCCCCCC[n+]1ccc(-c2cc[n+](CCCCCCC)cc2)cc1	0.89µM*!	11%	u	3%	u	u
CCOP(=O)(Cc1cc(C(=O)CC)c(C)o1)OCC	x	9%	x	9%	-6%	0.01µM*
CC/C(=C(\c1ccc(O)cc1)c1ccc(OCCN(C)C)cc1)c1ccccc1	x	10µM*	u	-17%	2%	x
CC(C)C[C@H]1C(=O)N2CCC[C@H]2[C@]2(O)O[C@](NC(=O)[C@@H]3C=C4c5cccc6[nH]c(Br)c(c56)CC4N(C)C3)(C(C)C)C(=O)N12 (some centres undefined)	x	1.6µM*	u	-15%	u	3%
COc1ccc(C2=NCC(=S)Nc3ccc(Cl)cc32)cc1Cl	13%[10 µM]	50%	3%[46 µM]	-5%	9%	-4%[9.22 µM]
CN(C)CCC(C#N)(c1ccccc1)c1ccccc1	4%[10 µM]	x	x	x	x	x
C[C@@]12CC[C@H]3[C@@H](CCC4=C(O)C(=O)CC[C@]43C)[C@H]1CCC2=O	7%[1.9 µM]	x	x	x	x	x
CCOC(=O)c1c(-n2c(C)cc(C=C3C(=O)NC(=S)NC3=O)c2C)sc2c1CCCC2	-1%[10 µM]	4µM*	u	-28%	9%	u
CN1C[C@@H](CNC(=O)OCc2ccccc2)C[C@H]2c3cccc4c3c(cn4C)C[C@@H]21	-10%[1.9 µM]	x	x	x	x	x
Cc1cc(C)cc(N2C(=O)NC(=O)/C(=C\c3cccn3-c3ccccc3)C2=O)c1	-3%[10 µM]	-55%	u	-16%	x	28µM*
SMILES	HTT cytoprotect	NPSR antagonist	Lamin A splicing	CBFb RUNX1 block	MBNL1-CUG inh	HttQ103 aggreg
COc1cc2c(cc1OC)[C@@]13CCN4C=C5CCO[C@H]6CC(=O)N2[C@@H]1[C@@H]6[C@H]5C[C@H]43	-3%[10 µM]	x	x	x	x	x
C[C@@H]1CC[C@@H]2N(C1)C[C@H]1[C@@](O)([C@H](O)C[C@]3(O)[C@H]4CC[C@H]5[C@]6(O)O[C@]4(C[C@]13O)[C@@]5(C)CC[C@@H]6O)[C@@]2(C)O	-22%[10 µM]	x	x	x	x	x
Nc1ncnc2c1ccn2[C@@H]1O[C@H](CO)[C@@H](O)[C@H]1O	x	x	x	2%	x	x
CN(C)[C@@H]1C(=O)C(C(N)=O)=C(O)[C@]2(O)C(=O)C3=C(O)c4c(O)cccc4[C@](C)(O)[C@H]3C[C@@H]12	-20%[10 µM]	x	x	x	x	x
Nc1c(C(=O)NCc2ccco2)c2nc3ccccc3nc2n1Cc1ccc(F)cc1	-14%[10 µM]	10µM*	u	29%	15%	u
COC(C(=O)C(O)C(C)O)C1Cc2cc3cc(OC4CC(OC5CC(O)C(OC)C(C)O5)C(OC(C)=O)C(C)O4)c(C)c(O)c3c(O)c2C(=O)C1OC1CC(OC2CC(OC3CC(C)(O)C(OC(C)=O)C(C)O3)C(O)C(C)O2)C(O)C(C)O1 (centres undefined)	-159%	x	u	x	x	0.18µM*
Cc1cccc(N2C(=O)NC(=O)/C(=C\c3cnc(-c4ccccc4)nc3)C2=O)c1	25%[10 µM]	-48%	-22%	-6%	3%	2%
N#CC(C#N)=NNc1ccc(-n2ccc(C(F)(F)F)n2)cc1	-53%[10 µM]	2.5µM*	x	u	6%	u
CCCCCCn1c(N)c(C(=O)NCCN2CCOCC2)c2nc3ccccc3nc21	-27%[0.074 µM]	u	u	u	u	32µM*
NC(=S)c1cn(C2OC(CO)C(O)C2O)c2ncnc(N)c12 (centres undefined)	-89%[10 µM]	-8%	x	2%	-8%	2.8µM*
N#CC(C#N)=NNc1ccc([N+](=O)[O-])cc1	12%[10 µM]	4µM*	x	u	u	15%[9.22 µM]
